Reference: PMC7862700, “An all-to-all approach to the identification of sequence-specific readers for epigenetic DNA modifications on cytosine”

Assays:
Test in all cases: DAPPL (digital affinity profiling via proximity ligation, sequencing); 10 mM Tris-HCl pH 7.5, 50 mM NaCl, 1 mM DTT, 4% glycerol, room temperature, 30 min; GST-TFs on glutathione beads, 16-mer random dsDNA library, 0.1% formaldehyde crosslink after washing; high values mean tight binding
FEV = target: T1, FEV (Homo sapiens, UniProt Q99581 1-238); conditions: protein: recombinant; tags: N-terminal GST; dsDNA, one strand shown
T1 sequence: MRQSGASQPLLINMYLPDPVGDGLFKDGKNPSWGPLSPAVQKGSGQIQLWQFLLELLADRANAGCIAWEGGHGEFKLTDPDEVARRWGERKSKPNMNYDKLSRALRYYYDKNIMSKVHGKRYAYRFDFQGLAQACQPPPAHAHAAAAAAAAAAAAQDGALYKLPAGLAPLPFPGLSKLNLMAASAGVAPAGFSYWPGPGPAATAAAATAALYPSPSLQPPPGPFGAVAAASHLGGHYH
Outline: (§1)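 Binding signal is each hexamer's read frequency for a factor divided by its frequency in the tag-only sample. The factors were GST-fused human transcription factors from yeast, captured on glutathione beads, DNA-barcoded and pooled with that sample. Pools were incubated with 200 nmole of a random double-stranded 16-mer DNA library in Tris/NaCl/DTT/glycerol buffer at room temperature for 30 min, then washed, crosslinked with 0.1% formaldehyde, proximity-ligated with BsaI/T4 ligase (1 h, 37 °C), PCR-amplified and sequenced on an Illumina NextSeq500.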

ETV5 = ETV5 (Homo sapiens, UniProt P41161 1-510); conditions: protein: recombinant; tags: N-terminal GST; dsDNA, one strand shown
Outline: as §1

HSF1 = HSF1 (Homo sapiens, UniProt Q00613 1-529); conditions: protein: recombinant; tags: N-terminal GST; chain copies: 3; dsDNA, one strand shown
Outline: as §1

SPIC = target: T2, SPIC (Homo sapiens, UniProt Q8N5J4 1-248); conditions: protein: recombinant; tags: N-terminal GST; dsDNA, one strand shown
T2 sequence: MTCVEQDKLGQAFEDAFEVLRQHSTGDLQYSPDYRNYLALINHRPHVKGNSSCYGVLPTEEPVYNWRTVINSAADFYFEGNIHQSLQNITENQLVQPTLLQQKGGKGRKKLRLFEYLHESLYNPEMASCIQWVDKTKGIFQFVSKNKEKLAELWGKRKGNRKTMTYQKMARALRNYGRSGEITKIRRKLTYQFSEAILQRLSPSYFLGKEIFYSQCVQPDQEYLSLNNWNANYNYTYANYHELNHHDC
Outline: as §1

ELF4 = ELF4 (Homo sapiens, UniProt Q99607 1-663); conditions: protein: recombinant; tags: N-terminal GST; dsDNA, one strand shown
Outline: as §1

ELK4 = target: T3, ELK4 (Homo sapiens, UniProt P28324-2 1-405); conditions: protein: recombinant; tags: N-terminal GST; dsDNA, one strand shown
T3 sequence: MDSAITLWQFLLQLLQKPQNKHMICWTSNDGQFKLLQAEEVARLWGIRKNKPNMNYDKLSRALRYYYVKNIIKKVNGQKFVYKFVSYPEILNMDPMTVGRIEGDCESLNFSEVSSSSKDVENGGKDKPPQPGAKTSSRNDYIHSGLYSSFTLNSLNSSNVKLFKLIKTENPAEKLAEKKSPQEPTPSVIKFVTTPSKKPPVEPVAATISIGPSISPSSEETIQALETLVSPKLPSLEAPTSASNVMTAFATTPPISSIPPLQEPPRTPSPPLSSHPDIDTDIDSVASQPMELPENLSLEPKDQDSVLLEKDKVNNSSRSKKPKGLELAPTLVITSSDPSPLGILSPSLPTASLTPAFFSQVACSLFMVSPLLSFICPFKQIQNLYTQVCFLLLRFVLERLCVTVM
Outline: as §1

ETV2 = target: T4, ETV2 (Homo sapiens, UniProt O00321 1-342); conditions: protein: recombinant; tags: N-terminal GST; dsDNA, one strand shown
T4 sequence: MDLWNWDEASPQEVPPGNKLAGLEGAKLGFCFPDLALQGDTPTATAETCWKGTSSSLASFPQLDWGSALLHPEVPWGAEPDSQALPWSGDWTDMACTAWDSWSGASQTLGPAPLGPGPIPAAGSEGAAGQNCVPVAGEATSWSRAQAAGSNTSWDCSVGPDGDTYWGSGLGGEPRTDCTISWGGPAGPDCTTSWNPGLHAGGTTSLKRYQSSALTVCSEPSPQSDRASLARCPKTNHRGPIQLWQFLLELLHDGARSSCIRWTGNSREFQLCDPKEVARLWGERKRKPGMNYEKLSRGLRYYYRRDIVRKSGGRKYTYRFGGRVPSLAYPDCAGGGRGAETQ
Outline: as §1

ELF3 = target: T5, ELF3 (Homo sapiens, UniProt P78545 1-371); conditions: protein: recombinant; tags: N-terminal GST; dsDNA, one strand shown
T5 sequence: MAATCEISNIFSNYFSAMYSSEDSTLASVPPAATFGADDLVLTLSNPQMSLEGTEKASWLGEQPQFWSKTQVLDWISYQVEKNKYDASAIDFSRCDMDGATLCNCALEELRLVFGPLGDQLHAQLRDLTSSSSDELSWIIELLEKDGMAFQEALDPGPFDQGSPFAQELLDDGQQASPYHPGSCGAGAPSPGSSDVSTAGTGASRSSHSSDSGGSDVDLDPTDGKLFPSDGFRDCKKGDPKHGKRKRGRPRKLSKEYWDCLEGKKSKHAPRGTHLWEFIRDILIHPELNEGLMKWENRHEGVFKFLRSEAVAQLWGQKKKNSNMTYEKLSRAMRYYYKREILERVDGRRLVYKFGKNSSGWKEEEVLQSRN
Outline: as §1

CRX = CRX (Homo sapiens, UniProt O43186 1-299); conditions: protein: recombinant; tags: N-terminal GST; dsDNA, one strand shown
Outline: as §1

ETV1 = ETV1 (Homo sapiens, UniProt P50549 1-477); conditions: protein: recombinant; tags: N-terminal GST; dsDNA, one strand shown
Outline: as §1

ERF = target: T6, ERF (Homo sapiens, UniProt P50548 1-548); conditions: protein: recombinant; tags: N-terminal GST; dsDNA, one strand shown
T6 sequence: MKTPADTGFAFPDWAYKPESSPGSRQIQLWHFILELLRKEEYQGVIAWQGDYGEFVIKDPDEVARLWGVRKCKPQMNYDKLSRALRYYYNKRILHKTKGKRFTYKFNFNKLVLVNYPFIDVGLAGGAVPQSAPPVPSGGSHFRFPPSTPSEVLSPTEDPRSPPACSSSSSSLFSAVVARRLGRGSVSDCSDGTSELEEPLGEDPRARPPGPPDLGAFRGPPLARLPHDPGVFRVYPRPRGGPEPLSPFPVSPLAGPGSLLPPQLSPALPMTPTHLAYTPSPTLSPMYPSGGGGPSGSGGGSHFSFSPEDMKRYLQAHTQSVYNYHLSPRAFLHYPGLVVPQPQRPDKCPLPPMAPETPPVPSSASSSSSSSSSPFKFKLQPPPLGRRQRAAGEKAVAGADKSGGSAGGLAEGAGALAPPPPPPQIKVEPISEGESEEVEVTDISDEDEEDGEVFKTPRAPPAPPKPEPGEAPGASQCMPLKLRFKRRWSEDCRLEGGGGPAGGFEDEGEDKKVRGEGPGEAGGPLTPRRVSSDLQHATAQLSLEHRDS
Outline: as §1

ETV3L = target: T7, ETV3L (Homo sapiens, UniProt Q6ZN32 1-361); conditions: protein: recombinant; tags: N-terminal GST; dsDNA, one strand shown
T7 sequence: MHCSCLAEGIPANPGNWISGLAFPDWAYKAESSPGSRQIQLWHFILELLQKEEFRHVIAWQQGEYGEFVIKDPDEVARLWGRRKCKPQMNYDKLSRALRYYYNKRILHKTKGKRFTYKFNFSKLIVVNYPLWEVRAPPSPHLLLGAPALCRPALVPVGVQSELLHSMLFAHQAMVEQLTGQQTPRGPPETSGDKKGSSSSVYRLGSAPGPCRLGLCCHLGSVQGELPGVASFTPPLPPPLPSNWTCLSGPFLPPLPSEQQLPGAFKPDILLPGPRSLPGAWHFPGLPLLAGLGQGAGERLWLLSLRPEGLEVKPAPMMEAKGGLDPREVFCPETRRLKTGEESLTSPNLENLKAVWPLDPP
Outline: as §1

ETS2 = target: T8, ETS2 (Homo sapiens, UniProt P15036 1-469); conditions: protein: recombinant; tags: N-terminal GST; dsDNA, one strand shown
T8 sequence: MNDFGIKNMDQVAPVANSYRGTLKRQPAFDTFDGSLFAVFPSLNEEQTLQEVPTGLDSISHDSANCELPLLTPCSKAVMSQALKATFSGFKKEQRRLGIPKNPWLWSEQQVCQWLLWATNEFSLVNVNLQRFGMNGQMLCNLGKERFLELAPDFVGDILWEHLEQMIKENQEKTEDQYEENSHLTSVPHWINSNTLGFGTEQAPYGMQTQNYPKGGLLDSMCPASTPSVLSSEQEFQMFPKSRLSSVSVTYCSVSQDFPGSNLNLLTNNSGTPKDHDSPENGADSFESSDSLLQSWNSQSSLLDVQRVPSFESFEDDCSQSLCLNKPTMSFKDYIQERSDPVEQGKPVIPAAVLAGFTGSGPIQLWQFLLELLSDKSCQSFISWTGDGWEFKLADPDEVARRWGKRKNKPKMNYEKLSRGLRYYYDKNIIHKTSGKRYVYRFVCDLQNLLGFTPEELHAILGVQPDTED
Outline: as §1

SPDEF = target: T9, SPDEF (Homo sapiens, UniProt O95238 1-335); conditions: protein: recombinant; tags: N-terminal GST; dsDNA, one strand shown
T9 sequence: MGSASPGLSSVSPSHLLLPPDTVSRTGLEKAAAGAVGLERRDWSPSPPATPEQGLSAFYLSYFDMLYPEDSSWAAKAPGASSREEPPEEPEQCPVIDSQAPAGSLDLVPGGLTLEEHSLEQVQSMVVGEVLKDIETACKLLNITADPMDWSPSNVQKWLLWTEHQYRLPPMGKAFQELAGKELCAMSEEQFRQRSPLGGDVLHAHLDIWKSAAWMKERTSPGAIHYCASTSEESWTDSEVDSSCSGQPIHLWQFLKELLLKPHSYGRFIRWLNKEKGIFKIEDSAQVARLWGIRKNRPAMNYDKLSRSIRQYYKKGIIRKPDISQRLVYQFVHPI
Outline: as §1

ETV7 = target: T10, ETV7 (Homo sapiens, UniProt Q9Y603 1-341); conditions: protein: recombinant; tags: N-terminal GST; dsDNA, one strand shown
T10 sequence: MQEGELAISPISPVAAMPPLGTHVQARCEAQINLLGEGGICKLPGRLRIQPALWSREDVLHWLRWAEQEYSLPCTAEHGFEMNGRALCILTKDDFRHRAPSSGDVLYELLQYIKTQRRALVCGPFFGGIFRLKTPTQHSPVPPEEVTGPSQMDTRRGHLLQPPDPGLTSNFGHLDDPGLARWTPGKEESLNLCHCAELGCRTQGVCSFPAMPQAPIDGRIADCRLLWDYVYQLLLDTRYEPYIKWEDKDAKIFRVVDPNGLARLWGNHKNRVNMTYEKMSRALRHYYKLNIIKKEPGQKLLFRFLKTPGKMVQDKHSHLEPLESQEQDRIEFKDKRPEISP
Outline: as §1

ELF5 = target: T11, ELF5 (Homo sapiens, UniProt Q9UKW6-2 1-255); conditions: protein: recombinant; tags: N-terminal GST; dsDNA, one strand shown
T11 sequence: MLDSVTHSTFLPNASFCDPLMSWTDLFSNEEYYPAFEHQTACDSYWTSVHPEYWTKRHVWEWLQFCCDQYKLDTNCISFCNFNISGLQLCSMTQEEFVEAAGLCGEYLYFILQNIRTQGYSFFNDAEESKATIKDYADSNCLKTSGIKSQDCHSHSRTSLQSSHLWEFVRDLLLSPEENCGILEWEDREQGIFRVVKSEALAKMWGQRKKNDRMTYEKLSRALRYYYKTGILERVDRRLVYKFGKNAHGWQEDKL
Outline: as §1

ETV3 = target: T12, ETV3 (Homo sapiens, UniProt P41162-2 1-143); conditions: protein: recombinant; tags: N-terminal GST; dsDNA, one strand shown
T12 sequence: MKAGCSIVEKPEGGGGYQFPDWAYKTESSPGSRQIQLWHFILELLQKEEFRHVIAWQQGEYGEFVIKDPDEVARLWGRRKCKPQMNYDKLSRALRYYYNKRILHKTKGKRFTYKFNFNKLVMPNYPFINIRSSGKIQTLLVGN
Outline: as §1

ETV6 = ETV6 (Homo sapiens, UniProt P41212 1-452); conditions: protein: recombinant; tags: N-terminal GST; dsDNA, one strand shown
Outline: as §1

Chain of HSF1 (Q00613 whole entry): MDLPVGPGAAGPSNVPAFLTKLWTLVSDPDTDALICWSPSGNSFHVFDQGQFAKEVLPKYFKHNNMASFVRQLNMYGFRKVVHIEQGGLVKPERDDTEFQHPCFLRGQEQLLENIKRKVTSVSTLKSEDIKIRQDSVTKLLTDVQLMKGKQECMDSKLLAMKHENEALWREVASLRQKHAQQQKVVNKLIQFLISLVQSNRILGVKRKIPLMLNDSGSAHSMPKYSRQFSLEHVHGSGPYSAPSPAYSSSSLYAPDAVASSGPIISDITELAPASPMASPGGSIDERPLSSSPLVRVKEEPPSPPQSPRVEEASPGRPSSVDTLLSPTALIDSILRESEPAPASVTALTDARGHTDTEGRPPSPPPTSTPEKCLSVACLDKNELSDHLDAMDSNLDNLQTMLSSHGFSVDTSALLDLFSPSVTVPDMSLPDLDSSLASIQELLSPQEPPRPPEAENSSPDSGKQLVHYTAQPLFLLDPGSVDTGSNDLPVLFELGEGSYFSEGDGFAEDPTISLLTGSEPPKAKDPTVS
Chain of ETV6 (P41212 whole entry): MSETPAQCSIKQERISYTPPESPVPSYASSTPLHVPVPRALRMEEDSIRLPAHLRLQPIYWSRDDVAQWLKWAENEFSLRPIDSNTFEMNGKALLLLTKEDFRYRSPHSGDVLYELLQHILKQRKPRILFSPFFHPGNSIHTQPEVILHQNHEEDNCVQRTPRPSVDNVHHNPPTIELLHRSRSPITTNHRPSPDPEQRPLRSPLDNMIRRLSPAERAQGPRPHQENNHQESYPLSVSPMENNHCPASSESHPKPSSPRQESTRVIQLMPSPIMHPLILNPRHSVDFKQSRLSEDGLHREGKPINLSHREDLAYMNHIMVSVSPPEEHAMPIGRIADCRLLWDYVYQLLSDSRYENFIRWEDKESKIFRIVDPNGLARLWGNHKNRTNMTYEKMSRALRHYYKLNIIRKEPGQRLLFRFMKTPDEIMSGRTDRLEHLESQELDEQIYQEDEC
Chain of ETV5 (P41161 whole entry): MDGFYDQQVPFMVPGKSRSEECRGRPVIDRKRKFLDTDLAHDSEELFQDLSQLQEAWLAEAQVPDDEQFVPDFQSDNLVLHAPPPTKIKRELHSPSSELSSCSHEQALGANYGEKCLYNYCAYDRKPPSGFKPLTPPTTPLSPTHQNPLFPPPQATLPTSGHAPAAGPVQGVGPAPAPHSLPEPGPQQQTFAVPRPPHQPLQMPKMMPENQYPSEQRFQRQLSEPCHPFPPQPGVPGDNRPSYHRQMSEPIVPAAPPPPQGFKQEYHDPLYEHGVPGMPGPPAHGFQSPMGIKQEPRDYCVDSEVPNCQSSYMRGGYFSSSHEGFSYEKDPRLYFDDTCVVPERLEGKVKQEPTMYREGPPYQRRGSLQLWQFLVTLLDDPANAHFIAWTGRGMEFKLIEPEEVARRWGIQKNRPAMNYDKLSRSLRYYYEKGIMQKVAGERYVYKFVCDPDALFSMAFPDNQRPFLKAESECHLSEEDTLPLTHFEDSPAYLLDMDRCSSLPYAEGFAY
Chain of ELF4 (Q99607 whole entry): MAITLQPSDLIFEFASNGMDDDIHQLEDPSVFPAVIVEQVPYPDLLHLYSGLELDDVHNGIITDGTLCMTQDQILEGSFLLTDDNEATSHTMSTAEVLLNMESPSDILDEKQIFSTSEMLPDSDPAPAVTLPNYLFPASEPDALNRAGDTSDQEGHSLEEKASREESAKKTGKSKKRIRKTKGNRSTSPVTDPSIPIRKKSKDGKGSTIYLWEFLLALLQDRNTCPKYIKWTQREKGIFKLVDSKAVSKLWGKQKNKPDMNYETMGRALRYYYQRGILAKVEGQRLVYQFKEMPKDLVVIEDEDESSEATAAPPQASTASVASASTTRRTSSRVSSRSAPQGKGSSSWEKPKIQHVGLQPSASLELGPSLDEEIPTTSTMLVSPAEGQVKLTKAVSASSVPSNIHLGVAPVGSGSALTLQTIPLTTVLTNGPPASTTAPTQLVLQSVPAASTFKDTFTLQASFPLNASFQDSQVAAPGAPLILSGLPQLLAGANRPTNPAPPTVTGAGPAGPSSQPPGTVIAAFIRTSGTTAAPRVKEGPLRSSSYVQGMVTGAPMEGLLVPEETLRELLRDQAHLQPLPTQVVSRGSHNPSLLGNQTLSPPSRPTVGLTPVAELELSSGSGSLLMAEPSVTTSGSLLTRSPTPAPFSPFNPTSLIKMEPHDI
Chain of ETV1 (P50549 whole entry): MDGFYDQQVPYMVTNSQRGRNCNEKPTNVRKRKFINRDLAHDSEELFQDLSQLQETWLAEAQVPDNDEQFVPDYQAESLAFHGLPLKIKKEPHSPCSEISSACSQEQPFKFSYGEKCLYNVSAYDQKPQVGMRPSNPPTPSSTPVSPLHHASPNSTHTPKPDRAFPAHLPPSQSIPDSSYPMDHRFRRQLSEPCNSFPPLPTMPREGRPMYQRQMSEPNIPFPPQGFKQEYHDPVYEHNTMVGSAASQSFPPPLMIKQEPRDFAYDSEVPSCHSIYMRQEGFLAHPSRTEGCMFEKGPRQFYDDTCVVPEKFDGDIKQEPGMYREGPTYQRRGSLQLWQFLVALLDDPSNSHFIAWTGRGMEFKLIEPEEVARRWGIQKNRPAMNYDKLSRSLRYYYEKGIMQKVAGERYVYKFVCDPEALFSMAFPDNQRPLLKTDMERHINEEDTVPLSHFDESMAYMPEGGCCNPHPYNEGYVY
Chain of CRX (O43186 whole entry): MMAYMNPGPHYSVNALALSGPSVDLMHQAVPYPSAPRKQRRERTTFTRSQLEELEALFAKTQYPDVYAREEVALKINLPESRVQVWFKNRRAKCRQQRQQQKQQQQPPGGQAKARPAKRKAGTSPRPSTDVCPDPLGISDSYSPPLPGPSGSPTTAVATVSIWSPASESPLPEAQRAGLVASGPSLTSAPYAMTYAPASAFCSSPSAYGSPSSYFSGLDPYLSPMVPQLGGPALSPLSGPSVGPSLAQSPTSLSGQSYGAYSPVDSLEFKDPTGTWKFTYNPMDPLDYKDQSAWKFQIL

## GAATCC
FEV
  binding signal: 1.13 fold enrichment (6-mer frequency, TF over GST control)
ETV5
  binding signal: 1.17 fold enrichment (6-mer frequency, TF over GST control)
HSF1
  binding signal: 1.21 fold enrichment (6-mer frequency, TF over GST control)
SPIC
  binding signal: 1.1 fold enrichment (6-mer frequency, TF over GST control)
ELF4
  binding signal: 1.12 fold enrichment (6-mer frequency, TF over GST control)
ELK4
  binding signal: 1.19 fold enrichment (6-mer frequency, TF over GST control)
ETV2
  binding signal: 1.09 fold enrichment (6-mer frequency, TF over GST control)
ELF3
  binding signal: 1.02 fold enrichment (6-mer frequency, TF over GST control)
CRX
  binding signal: 1.19 fold enrichment (6-mer frequency, TF over GST control)
ETV1
  binding signal: 1.13 fold enrichment (6-mer frequency, TF over GST control)
ERF
  binding signal: 1.12 fold enrichment (6-mer frequency, TF over GST control)
ETV3L
  binding signal: 1.11 fold enrichment (6-mer frequency, TF over GST control)
ETS2
  binding signal: 1.13 fold enrichment (6-mer frequency, TF over GST control)
SPDEF
  binding signal: 1.54 fold enrichment (6-mer frequency, TF over GST control)
ETV7
  binding signal: 1.18 fold enrichment (6-mer frequency, TF over GST control)
ELF5
  binding signal: 1.03 fold enrichment (6-mer frequency, TF over GST control)
ETV3
  binding signal: 1.14 fold enrichment (6-mer frequency, TF over GST control)
ETV6
  binding signal: 1.08 fold enrichment (6-mer frequency, TF over GST control)
